# Measured values: PubChem BioAssay (EPA / NIEHS)
# Where “and” joins values, the source holds several entries; their conditions need not be identical. Equal entries are not always repeated. Records with an inconclusive call do not appear. Where a structure was tested more than once in an assay, its records may differ in their call. Calls of active or inactive are those of the source. How the source made its calls: active means hit-call score of the fitted dose curve at least 0.9, where 1 is the maximum; inconclusive means response in the unintended direction; inactive means score below 0.9.
# Key:
# [1] = biological target: Metabotropic glutamate receptor 1 (Rattus norvegicus) (UniProt P23385); assay: NVS_GPCR_rmMGluR1: NovaScreen (NVS) G Protein-Coupled Receptor Assay for rat Glutamate Metabotropic Receptor 1 (MGluR1) (AID 2283305)
# Procedure, shortened: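 Binding to native receptor from rat cerebellum extract, measured as displacement of a radioligand (scintillation counting, filter separation) after 1 hour. Compounds tested at 25 uM in duplicate, then titrated to a 50 uM maximum.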
# Adra2b (gene 24174) = Adra2b (gene 24174) (UniProt P19328); assay: NVS_GPCR_rmAdra2B: NovaScreen (NVS) G Protein-Coupled Receptor Assay for hybird cells Adrenergic, Alpha 2B Receptor (Adra2B) (AID 2283306)
# Procedure, shortened: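 Compounds screened first at 25 uM in duplicate, with actives followed up in concentration-response; specific radioligand displacement from hybrid neuroglioma/blastoma cell membrane preparations measured by filter scintillation counting after 1 h, normalized to DMSO.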
# [2] = biological target: rat Neurokinin-1 Receptor (NK1), Tacr1 (gene 24807) (UniProt P14600); assay: NVS_GPCR_rNK1: NovaScreen (NVS) G Protein-Coupled Receptor Assay for rat Neurokinin-1 Receptor (NK1) (AID 2283309)
# Procedure, shortened: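 Competitive radioligand binding to NK1 in rat submaxillary membranes, 1 h incubation, filtration and scintillation read-out. Compounds first screened at 25 uM in duplicate, then concentration-response for actives; signal loss relative to DMSO.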
# [3] = biological target: rat Neurokinin-3 Receptor (NK3), Tacr3 (gene 24808) (UniProt P16177); assay: NVS_GPCR_rNK3: NovaScreen (NVS) G Protein-Coupled Receptor Assay for rat Neurokinin-3 Receptor (NK3) (AID 2283310)
# Procedure, shortened: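 Filter-based radioligand displacement on rat cortex membrane preparations, read by scintillation 2 h post-dose. Chemicals first tested in duplicate at 25 uM; actives followed up in concentration series with a 50 uM maximum.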
# [4] = biological target: rat Somatostatin Receptor (SST), Sstr1 (gene 25033) (UniProt P28646); assay: NVS_GPCR_rSST: NovaScreen (NVS) G Protein-Coupled Receptor Assay for rat Somatostatin Receptor (SST) (AID 2283314)
# Procedure, shortened: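 Single-concentration duplicate screen (25 uM), then concentration-response up to 50 uM for chemicals passing a threshold such as 30% inhibition. Membranes came from rat forebrain. Binding was measured 1 h post-dose by filter radiodetection and scintillation, relative to DMSO.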
# [5] = biological target: rat Neonicotinoid receptor (NNR), Chrna7 (gene 25302) (UniProt Q05941); assay: NVS_LGIC_rNNR_BungSens: NovaScreen (NVS) Ligand-Gated Ion Channel Assay for rat Neonicotinoid receptor (NNR) (AID 2283315)
# Procedure, shortened: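 Rat cortical membrane preparation incubated 2.5 h with tritiated or iodinated radioligand and test chemical. Bound radioactivity was filtered and counted by scintillation, and displacement was analysed against DMSO.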
# [6] = biological target: rat Vasopressin 1 Receptor (V1), Avpr1a (gene 25107) (UniProt P30560); assay: NVS_GPCR_rV1: NovaScreen (NVS) G Protein-Coupled Receptor Assay for rat Vasopressin 1 Receptor (V1) (AID 2283316)
# Procedure, shortened: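 Concentration-response up to 50 uM for chemicals passing a threshold such as 30% inhibition in an initial duplicate 25 uM screen. Displacement of radioligand from rat liver membranes measured after 1.5 h by filtration and scintillation.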
# NCBI gene 24521 = assay: NVS_IC_rKATPCh: NovaScreen (NVS) Ion Channel Assay for rat Potassium Channel, ATP-Sensitive (KATPCh) (AID 2283319)
# Procedure, shortened: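 Primary duplicate screen at 25 uM, then singleton concentration series to 50 uM maximum, in a rat cortex membrane radioligand displacement assay. Binding measured by filtration and scintillation 2 h post-dose; DMSO baseline.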
# [7] = NVS_IC_rCaDHPRCh_L: NovaScreen (NVS) Ion Channel Assay for rat Calcium Channel, Type L, Dihydropyridine Site (CaDHPRCh_L) (AID 2283320)
# Procedure, shortened: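 Rat cortex membrane preparation; dihydropyridine-site radioligand displacement read 1 h post-dose by filtration and scintillation. Primary single-point screen 25 uM in duplicate, then concentration series to 50 uM maximum; DMSO as negative control.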
# [8] = biological target: Sodium channel protein type 1 subunit alpha (Rattus norvegicus) (UniProt P04774); assay: NVS_IC_rNaCh_site2: NovaScreen (NVS) Ion Channel Assay for rat Sodium Channel, Site 2 (NaCh) (AID 2283322);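 further: hit means loss of radioligand binding signal relative to DMSO so AC50 marks displacement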
# Procedure, shortened: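 Initial duplicate single-point testing at 25 uM, followed by concentration-response runs for actives. Binding of radioligand to rat forebrain membranes quantified after 1 h via filter-based radiodetection.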
# [9] = biological target: rat Glutamate, AMPA Site (AMPA), Gria1 (gene 50592) (UniProt P19490); assay: NVS_LGIC_rAMPA: NovaScreen (NVS) Ligand-Gated Ion Channel Assay for rat Glutamate, AMPA Site (AMPA) (AID 2283324)
# Procedure, shortened: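 Screening at 25 uM in duplicate preceded concentration series reaching 50 uM for qualifying compounds. Radioligand displacement on rat forebrain membranes, 1 h, filter-based scintillation readout; reduced binding relative to DMSO.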
# [10] = biological target: rat Gamma-Aminobutyric Acid Type A Receptor, Non-Selective (GABAR-NonSelective), Gabra1 (gene 29705) (UniProt P62813); assay: NVS_LGIC_rGABAR_NonSelective: NovaScreen (NVS) Ligand-Gated Ion Channel Assay for rat Gamma-Aminobutyric Acid Type A Receptor, Non-Selective (GABAR-NonSelective) (AID 2283326)
# Procedure, shortened: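 Compounds were first screened in duplicate at 25 uM, with actives run as singleton concentration series (max 50 uM). Binding of a radioligand to rat whole-brain GABA-A preparation was measured by filtration and scintillation counting after 1 h, DMSO baseline.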
# [11] = biological target: rat Glutamate, NMDA Agonist Site (GluNMDA), Grin1 (gene 24408) (UniProt P35439); assay: NVS_LGIC_rGluNMDA_Agonist: NovaScreen (NVS) Ligand-Gated Ion Channel Assay for rat Glutamate, NMDA Agonist Site (GluNMDA) (AID 2283327)
# Procedure, shortened: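 Radioligand displacement at the agonist site on rat forebrain membrane preparations, read by filter scintillation after 1 h. Chemicals were first run at 25 uM in duplicate; those passing threshold were titrated to a 50 uM maximum.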
# [12] = biological target: human Peripheral-type Benzodiazepine Receptor (PBR), TSPO (gene 706) (UniProt P30536); assay: NVS_MP_hPBR: NovaScreen (NVS) Membrane Protein Assay for human Peripheral-type Benzodiazepine Receptor (PBR) (AID 2283331);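 further: hits reduce radioligand binding relative to DMSO baseline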
# Procedure, shortened: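 Using human colon-derived membranes, this one-endpoint binding test reads radioligand loss by scintillation after 1 h. Screening started at 25 uM in duplicate, with positive and negative controls on every plate, and actives moved to dose series.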
# [13] = biological target: human Androgen Receptor (AR), AR (gene 367) (UniProt P10275); assay: NVS_NR_hAR: NovaScreen (NVS) Nuclear Receptor Binding Assay for human Androgen Receptor (AR) (AID 2283332)
# Procedure, shortened: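 Actives from a duplicate 25 uM single-point screen went on to concentration series. Read-out after 20 h was scintillation counting of displaced radioligand in LnCAP extract, with DMSO as baseline.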
# [14] = biological target: rat Thyrotropin Releasing Hormone Receptor (TRH), Trhr (gene 25570) (UniProt Q01717); assay: NVS_GPCR_rTRH: NovaScreen (NVS) G Protein-Coupled Receptor Assay for rat Thyrotropin Releasing Hormone Receptor (TRH) (AID 2283329);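 further: hit means lower bound tracer signal versus DMSO baseline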
# Procedure, shortened: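 Rat forebrain membrane prep, radioligand displacement, filter scintillation readout at 4 h. Single conc 25 uM, duplicate; actives retested as concentration series. DMSO = negative control/baseline.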
# [15] = biological target: human Constitutive Androstane Receptor (CAR), NR1I3 (gene 9970) (UniProt Q14994); assay: NVS_NR_hCAR_Agonist: NovaScreen (NVS) Nuclear Receptor Binding Assay for human Constitutive Androstane Receptor Agonism (CAR) (AID 2283328)
# Procedure, shortened: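 Actives from a 25 uM duplicate screen were retested in singleton concentration series to 50 uM max. Biochemical TR-FRET assay on extracted CAR protein measured 1 h post-dose, with signal increase over DMSO control.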
# [16] = biological target: bovine Gamma-Aminobutyric Acid Type A Receptor BDZ, alpha 5 site (GABARa5), GABRA5 (gene 523515) (UniProt Q08E50); assay: NVS_LGIC_bGABARa5: NovaScreen (NVS) Ligand-Gated Ion Channel Assay for bovine Gamma-Aminobutyric Acid Type A Receptor BDZ, alpha 5 site (GABARa5) (AID 2283323)
# Procedure, shortened: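 Tested first in duplicate at a single 25 uM, with hits re-run in concentration series to a 50 uM maximum. Bovine hippocampal membranes; specific radioligand displacement measured by filter scintillation counting 1 hr post-dose.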
# [17] = biological target: human Serotonin, 5-Hydroxytryptamine Receptor 3 (5HT3), HTR3A (gene 3359) (UniProt P46098); assay: NVS_LGIC_h5HT3: NovaScreen (NVS) Ligand-Gated Ion Channel Assay for human Serotonin, 5-Hydroxytryptamine Receptor 3 (5HT3) (AID 2283325)
# Procedure, shortened: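 Initially tested at 25 uM in duplicate, then up to 50 uM in concentration-response for actives, compounds competed with a radioligand for HEK293-derived human 5-HT3 receptor. Bound counts were measured by filtration and scintillation at 1 h; loss of signal versus DMSO.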
# Chain of rat Neurokinin-3 Receptor (NK3), Tacr3 (gene 24808) (P16177 whole entry, looked up): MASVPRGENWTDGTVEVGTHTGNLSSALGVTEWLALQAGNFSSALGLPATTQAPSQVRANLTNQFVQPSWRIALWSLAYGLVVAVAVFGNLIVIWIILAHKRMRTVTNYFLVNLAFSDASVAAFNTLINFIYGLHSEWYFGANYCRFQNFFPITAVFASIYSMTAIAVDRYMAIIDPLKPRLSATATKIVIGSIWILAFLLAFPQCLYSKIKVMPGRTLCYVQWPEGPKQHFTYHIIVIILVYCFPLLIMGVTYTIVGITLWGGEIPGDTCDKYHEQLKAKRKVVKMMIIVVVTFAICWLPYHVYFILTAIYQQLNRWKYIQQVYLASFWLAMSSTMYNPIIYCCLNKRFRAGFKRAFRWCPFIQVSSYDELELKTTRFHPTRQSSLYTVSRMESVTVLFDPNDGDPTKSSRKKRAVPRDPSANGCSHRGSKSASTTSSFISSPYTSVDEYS
# Chain of rat Vasopressin 1 Receptor (V1), Avpr1a (gene 25107) (P30560 whole entry, looked up): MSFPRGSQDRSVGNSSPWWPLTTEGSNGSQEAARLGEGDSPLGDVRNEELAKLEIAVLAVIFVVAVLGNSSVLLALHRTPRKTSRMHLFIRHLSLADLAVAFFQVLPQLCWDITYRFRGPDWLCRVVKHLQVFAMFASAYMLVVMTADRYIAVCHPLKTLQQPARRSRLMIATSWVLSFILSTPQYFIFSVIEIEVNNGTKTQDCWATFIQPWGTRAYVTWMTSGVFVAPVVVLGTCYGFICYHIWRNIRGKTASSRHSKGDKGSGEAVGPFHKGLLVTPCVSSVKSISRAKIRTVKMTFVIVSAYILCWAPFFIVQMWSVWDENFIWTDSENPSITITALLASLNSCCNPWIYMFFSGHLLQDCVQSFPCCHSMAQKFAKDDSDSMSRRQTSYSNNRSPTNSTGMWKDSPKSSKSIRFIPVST
# Chain of rat Gamma-Aminobutyric Acid Type A Receptor, Non-Selective (GABAR-NonSelective), Gabra1 (gene 29705) (P62813 whole entry, looked up): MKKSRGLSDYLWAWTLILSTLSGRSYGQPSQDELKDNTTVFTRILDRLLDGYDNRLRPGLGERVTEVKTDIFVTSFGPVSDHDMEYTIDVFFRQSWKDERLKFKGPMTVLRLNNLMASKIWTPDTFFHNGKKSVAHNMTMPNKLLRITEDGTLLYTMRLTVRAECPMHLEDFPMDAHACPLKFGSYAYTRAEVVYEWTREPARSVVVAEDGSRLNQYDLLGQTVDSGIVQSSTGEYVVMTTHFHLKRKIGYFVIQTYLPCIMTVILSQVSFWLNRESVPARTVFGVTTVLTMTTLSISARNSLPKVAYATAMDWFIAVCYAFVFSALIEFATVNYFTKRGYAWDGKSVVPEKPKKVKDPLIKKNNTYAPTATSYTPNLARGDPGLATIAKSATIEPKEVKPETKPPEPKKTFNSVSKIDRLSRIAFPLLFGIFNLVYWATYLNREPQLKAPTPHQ
# Chain of rat Glutamate, AMPA Site (AMPA), Gria1 (gene 50592) (P19490 whole entry, looked up): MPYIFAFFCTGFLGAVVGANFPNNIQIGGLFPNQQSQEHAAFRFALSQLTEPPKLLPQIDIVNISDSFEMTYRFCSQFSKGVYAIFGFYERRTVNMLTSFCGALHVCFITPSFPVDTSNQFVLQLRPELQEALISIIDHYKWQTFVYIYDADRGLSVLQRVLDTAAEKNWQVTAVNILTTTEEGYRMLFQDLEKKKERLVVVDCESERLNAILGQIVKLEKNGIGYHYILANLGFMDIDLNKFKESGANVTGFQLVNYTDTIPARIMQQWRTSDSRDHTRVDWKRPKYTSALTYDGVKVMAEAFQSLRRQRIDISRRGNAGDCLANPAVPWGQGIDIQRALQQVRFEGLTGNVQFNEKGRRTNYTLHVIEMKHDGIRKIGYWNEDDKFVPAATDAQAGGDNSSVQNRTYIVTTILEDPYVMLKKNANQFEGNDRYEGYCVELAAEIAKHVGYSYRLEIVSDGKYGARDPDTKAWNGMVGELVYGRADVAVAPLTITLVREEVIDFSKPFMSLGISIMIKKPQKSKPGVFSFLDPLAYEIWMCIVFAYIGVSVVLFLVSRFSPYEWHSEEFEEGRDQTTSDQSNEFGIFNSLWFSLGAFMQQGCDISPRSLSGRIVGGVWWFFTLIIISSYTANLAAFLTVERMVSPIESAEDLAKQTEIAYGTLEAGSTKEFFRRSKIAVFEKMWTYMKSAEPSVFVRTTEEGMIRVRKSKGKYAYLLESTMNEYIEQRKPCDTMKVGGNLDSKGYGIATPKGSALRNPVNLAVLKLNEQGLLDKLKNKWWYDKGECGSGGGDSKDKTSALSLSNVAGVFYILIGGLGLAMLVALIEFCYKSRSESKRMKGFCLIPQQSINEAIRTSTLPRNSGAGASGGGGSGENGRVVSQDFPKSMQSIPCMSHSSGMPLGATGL
# Chain of human Peripheral-type Benzodiazepine Receptor (PBR), TSPO (gene 706) (P30536 whole entry, looked up): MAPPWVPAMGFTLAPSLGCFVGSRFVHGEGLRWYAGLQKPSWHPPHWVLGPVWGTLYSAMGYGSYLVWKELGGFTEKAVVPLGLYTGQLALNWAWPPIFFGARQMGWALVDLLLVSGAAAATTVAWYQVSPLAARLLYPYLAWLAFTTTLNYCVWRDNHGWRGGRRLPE
# Chain of human Constitutive Androstane Receptor (CAR), NR1I3 (gene 9970) (Q14994 whole entry, looked up): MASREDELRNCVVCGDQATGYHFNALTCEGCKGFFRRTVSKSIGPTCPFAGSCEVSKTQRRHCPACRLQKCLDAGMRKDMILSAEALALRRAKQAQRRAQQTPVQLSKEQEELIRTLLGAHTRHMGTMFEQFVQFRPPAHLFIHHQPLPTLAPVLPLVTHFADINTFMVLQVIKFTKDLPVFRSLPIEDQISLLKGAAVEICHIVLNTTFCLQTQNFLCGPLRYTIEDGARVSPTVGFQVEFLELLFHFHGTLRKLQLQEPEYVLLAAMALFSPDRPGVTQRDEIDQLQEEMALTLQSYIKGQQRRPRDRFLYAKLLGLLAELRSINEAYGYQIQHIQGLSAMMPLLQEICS
# Chain of rat Thyrotropin Releasing Hormone Receptor (TRH), Trhr (gene 25570) (Q01717 whole entry, looked up): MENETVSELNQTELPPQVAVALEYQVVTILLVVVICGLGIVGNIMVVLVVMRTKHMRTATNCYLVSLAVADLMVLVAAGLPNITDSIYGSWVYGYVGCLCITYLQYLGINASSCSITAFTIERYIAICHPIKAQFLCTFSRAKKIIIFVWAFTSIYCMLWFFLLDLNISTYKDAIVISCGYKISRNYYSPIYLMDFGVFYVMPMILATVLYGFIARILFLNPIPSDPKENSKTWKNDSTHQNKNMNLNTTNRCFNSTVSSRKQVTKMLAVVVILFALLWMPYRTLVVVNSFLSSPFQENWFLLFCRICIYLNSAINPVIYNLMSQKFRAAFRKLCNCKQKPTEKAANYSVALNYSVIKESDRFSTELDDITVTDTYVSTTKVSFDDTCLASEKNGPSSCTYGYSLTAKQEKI
# Chain of rat Neonicotinoid receptor (NNR), Chrna7 (gene 25302) (Q05941 whole entry, looked up): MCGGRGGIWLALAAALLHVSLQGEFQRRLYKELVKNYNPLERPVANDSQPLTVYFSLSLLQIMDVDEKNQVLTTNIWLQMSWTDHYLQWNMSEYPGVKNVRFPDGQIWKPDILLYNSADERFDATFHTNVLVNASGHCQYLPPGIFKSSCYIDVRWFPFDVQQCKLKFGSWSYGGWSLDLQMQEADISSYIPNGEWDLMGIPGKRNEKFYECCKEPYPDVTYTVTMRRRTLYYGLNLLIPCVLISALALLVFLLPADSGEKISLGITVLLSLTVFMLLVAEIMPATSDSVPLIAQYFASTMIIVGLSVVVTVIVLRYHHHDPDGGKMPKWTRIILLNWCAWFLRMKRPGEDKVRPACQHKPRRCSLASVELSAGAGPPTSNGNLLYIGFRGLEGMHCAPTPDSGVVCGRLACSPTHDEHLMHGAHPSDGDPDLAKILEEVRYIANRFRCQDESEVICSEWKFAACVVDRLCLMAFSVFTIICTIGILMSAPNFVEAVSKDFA
# Chain of rat Somatostatin Receptor (SST), Sstr1 (gene 25033) (P28646 whole entry, looked up): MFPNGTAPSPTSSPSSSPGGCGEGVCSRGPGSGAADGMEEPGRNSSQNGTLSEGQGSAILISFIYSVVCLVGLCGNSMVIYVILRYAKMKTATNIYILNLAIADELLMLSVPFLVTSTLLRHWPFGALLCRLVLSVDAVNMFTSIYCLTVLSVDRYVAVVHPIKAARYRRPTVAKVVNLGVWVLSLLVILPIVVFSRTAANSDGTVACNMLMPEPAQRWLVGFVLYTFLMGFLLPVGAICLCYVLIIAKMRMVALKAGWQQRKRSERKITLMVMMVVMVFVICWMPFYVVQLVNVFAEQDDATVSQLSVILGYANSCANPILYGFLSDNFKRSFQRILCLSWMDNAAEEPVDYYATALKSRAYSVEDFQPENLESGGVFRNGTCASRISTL
# Chain of human Androgen Receptor (AR), AR (gene 367) (P10275 whole entry, looked up): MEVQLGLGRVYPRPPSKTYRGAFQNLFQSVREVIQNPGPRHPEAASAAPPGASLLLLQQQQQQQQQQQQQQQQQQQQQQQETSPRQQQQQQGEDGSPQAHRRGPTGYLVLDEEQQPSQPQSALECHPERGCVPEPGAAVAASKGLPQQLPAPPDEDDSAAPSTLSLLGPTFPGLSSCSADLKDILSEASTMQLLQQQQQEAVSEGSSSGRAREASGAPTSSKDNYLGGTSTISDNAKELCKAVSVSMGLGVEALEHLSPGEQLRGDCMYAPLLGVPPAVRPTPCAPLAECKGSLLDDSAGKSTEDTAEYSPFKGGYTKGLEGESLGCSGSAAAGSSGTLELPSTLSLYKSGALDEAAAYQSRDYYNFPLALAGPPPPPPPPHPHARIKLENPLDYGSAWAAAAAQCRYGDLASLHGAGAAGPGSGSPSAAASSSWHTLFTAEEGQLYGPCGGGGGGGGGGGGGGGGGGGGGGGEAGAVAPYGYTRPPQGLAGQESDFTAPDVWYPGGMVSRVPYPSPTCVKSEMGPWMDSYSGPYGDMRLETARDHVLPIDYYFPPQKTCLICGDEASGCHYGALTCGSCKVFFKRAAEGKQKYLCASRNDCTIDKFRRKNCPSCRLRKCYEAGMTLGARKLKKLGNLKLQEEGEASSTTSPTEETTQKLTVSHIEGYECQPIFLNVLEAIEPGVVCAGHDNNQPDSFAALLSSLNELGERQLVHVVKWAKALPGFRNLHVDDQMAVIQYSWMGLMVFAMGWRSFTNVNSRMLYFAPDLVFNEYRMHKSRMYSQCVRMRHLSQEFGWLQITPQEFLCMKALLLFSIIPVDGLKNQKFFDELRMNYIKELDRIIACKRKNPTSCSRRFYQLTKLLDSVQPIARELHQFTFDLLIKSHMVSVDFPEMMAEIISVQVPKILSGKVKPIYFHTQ
smiles,measurement,setting,value
CN(C)C(=O)C1(N2CCCCC2)CCN(CC[C@@]2(c3ccc(Cl)c(Cl)c3)CN(C(=O)c3ccccc3)CCO2)CC1,AC50,[1],15.5 µM (active)
same,AC50,Adra2b (gene 24174),8.86 µM (active)
same,AC50,[2],10.9 µM (active)
same,AC50,[3],0.00216 µM (active)
same,AC50,[4],12.6 µM (active)
same,outcome,[5],inactive
same,AC50,[6],38.2 µM (active)
same,outcome,NCBI gene 24521,inactive
same,AC50,[7],0.655 µM (active)
same,AC50,[8],0.822 µM (active)
same,AC50,[9],4.68 µM (active)
same,AC50,[10],2 µM (active)
same,AC50,[11],29.3 µM (active)
O=c1c(-c2ccc(O)cc2)coc2cc(O)cc(O)c12,AC50,[12],8.19 µM (active)
same,outcome,[13],inactive
OC12N=C(c3ccccc3)SC1Cc1cc(Cl)ccc12 (centres undefined),AC50,[10],2.62 µM (active)
same,outcome,[12],inactive
Clc1ccccc1C(c1ccccc1)(c1ccccc1)n1ccnc1,AC50,[6],36.5 µM (active)
CCCOC(=O)c1cc(O)c(O)c(O)c1,AC50,[3],7.59 µM (active)
NC(=O)c1nc(-c2cccc(-c3cc(F)ccc3OCC(F)(F)C(F)(F)F)c2)n[nH]1,AC50,[8],0.574 µM (active)
same,outcome,[12],inactive
CCCCCc1ccc(N)cc1,outcome,[14],inactive
O=C(O)Cc1cc(I)c(Oc2ccc(O)c(I)c2)c(I)c1,outcome,[5],inactive
CCCCOC(=O)c1ccc(O)cc1,outcome,[9],inactive
same,outcome,[15],inactive
same,AC50,[12],19.6 µM (active) and 25 µM (active)
CC(O)CC(C)(C)O (centres undefined),outcome,[3],inactive
same,outcome,[8],inactive
same,outcome,[14],inactive
CC(C)(O)c1ccc(CNC(=O)c2cccnc2Oc2ccc3nonc3c2)cc1,outcome,[16],inactive
same,outcome,[17],inactive
same,AC50,[12],2.34 µM (active)
Cc1c2ccccc2c(C)c2c1ccc1ccccc12,AC50,[6],25 µM (active)
same,outcome,[15],inactive
same,AC50,[12],14.6 µM (active)
Cc1ccc2oc(CN(Cc3ccccc3)C(=O)Nc3c(F)cc(F)cc3F)c(-c3ccc(Cl)cc3)c2c1,AC50,[12],2.6 µM (active)
CCCCCCCCN(C)CCCCCCCC,AC50,[7],16.4 µM (active)
same,AC50,[8],11.8 µM (active)
Oc1ccc2ccccc2c1,outcome,[12],inactive
O=C1O[C@H]([C@@H](O)CO)C(O)=C1O,AC50,[6],6.57 µM (active)
same,outcome,[11],inactive
CCCCCCCCCC(=O)O,outcome,[9],inactive
CCCCOC(=O)CC(CC(=O)OCCCC)(OC(C)=O)C(=O)OCCCC,outcome,[12],inactive
Cc1cc2c(cc1C(F)(F)F)N(C(=O)Nc1ccc(Oc3cccnc3C)nc1)CC2,AC50,[10],8.52 µM (active)
CC[C@@H]1C[C@H](N(Cc2cc(C(F)(F)F)cc(C(F)(F)F)c2)C(C)=O)c2cc(C(F)(F)F)ccc2N1C(=O)OC(C)C,outcome,[12],inactive
CC/C(=C(/CC)c1ccc(O)cc1)c1ccc(O)cc1,AC50,[4],25 µM (active)
same,outcome,[9],inactive
same,AC50,[12],202 nM (active) and 13.5 µM (active)
same,outcome,[12],inactive
CCCCCCCCOC(=O)c1cc(O)c(O)c(O)c1,outcome,[3],inactive
same,AC50,[8],17.7 µM (active)
same,AC50,[12],0.439 µM (active)
O=C(O)Cn1c(=O)n(Cc2ccc(Br)cc2F)c(=O)c2ccc(Cl)cc21,outcome,[11],inactive
same,outcome,[12],inactive
